# Assay results as given in the supplement of paper PMC4022240.
# ± gives the standard deviation.
# B1: H2A 1-13 Sph G R G K Q G G K A R A K (peptide)
# chain: SGRGKQGGKARAK
# B2: H2A 1-13 Sph G Rcit G K Q G G K A R A K (peptide)
# chain: SGRGKQGGKARAK
# B3: H2A 1-13 Sph G Rme2a G K Q G G K A R A K (peptide)
# chain: SGRGKQGGKARAK
# B4: H2A 1-13 S G R G K Q G G Kac A R A K (peptide)
# chain: SGRGKQGGKARAK
# B5: H2A 1-13 S G R G Kac Q G G Kac A R A K (peptide)
# chain: SGRGKQGGKARAK
# B6: H2A 1-13 S G Rcit G K Q G G K A R A K (peptide)
# chain: SGRGKQGGKARAK
# B7: H2A 1-13 Sph G R G Kac Q G G K A R A K (peptide)
# chain: SGRGKQGGKARAK
# B8: H2A 1-13 S G R G K Q G G K A R A K (peptide)
# chain: SGRGKQGGKARAK
# B9: H2A 1-13 Sph G R G K Q G G Kac A R A K (peptide)
# chain: SGRGKQGGKARAK
# B10: H2A 1-13 S G Rme2a G K Q G G K A R A K (peptide)
# chain: SGRGKQGGKARAK
# What was measured:
# Experiment in all cases: peptide microarray binding signal (635 nm), min-max normalized on array (fraction of array maximum); higher = stronger binding
# Settings in all cases: peptide region: H2A 1-13
# [1] = molecular target: T1, HaloTag-ATRX ADD domain (163-292)
# T1 chain: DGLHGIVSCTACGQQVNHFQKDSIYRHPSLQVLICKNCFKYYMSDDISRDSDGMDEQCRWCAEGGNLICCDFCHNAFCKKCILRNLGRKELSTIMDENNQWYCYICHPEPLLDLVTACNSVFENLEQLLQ
# Description: (§1)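 Histone 13-mer peptides were synthesized as cellulose conjugates with a C-terminal 20-atom PEG linker and printed in triplicate on nitrocellulose. The sequence given is the unmodified backbone; PTMs (Kme1/2/3, Kac, Sph/Tph, Rme/Rme2a/Rme2s, Rcit) are listed in the label and the 'peptide modifications' condition. Slides were probed at 4 °C for 1 h with biotin-labelled (HQ)5-HaloTag reader fusions (ATRX-ADD, ING2-PHD) then streptavidin-Alexa647, or with rabbit histone antibodies then anti-rabbit Alexa647. The mean 635 nm signal of the triplicate spots was scaled 0-1 between the lowest and highest values on each array.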
# [2] = molecular target: HaloTag-ING2 PHD (mouse Ing2 200-280)
# Description: as §1
# [3] = molecular target: anti-H3K4me3 antibody ab8580
# Description: as §1
# [4] = molecular target: anti-H3K9me3 antibody ab8898
# Description: as §1
# [5] = peptide modifications: H2AS1ph, binder concentration: 1:2,000 dilution
# [6] = peptide modifications: H2AS1ph, binder concentration: 1:10,000 dilution
# [7] = peptide modifications: H2AS1ph H2AR3cit, binder concentration: 1:2,000 dilution
# [8] = peptide modifications: H2AS1ph H2AR3cit, binder concentration: 1:10,000 dilution
# [9] = peptide modifications: H2AS1ph H2AR3me2a, binder concentration: 1:2,000 dilution
# [10] = peptide modifications: H2AS1ph H2AR3me2a, binder concentration: 1:10,000 dilution
# [11] = peptide modifications: H2AK9ac, binder concentration: 1:2,000 dilution
# [12] = peptide modifications: H2AK9ac, binder concentration: 1:10,000 dilution
# [13] = peptide modifications: H2AK5ac H2AK9ac, binder concentration: 1:2,000 dilution
# [14] = peptide modifications: H2AK5ac H2AK9ac, binder concentration: 1:10,000 dilution
# [15] = peptide modifications: H2AR3cit, binder concentration: 1:2,000 dilution
# [16] = peptide modifications: H2AR3cit, binder concentration: 1:10,000 dilution
# [17] = peptide modifications: H2AS1ph H2AK5ac, binder concentration: 1:2,000 dilution
# [18] = peptide modifications: H2AS1ph H2AK5ac, binder concentration: 1:10,000 dilution
# [19] = binder concentration: 1:2,000 dilution
# [20] = binder concentration: 1:10,000 dilution
# [21] = peptide modifications: H2AS1ph H2AK9ac, binder concentration: 1:2,000 dilution
# [22] = peptide modifications: H2AR3me2a, binder concentration: 1:2,000 dilution
# [23] = peptide modifications: H2AR3me2a, binder concentration: 1:10,000 dilution
binder,measurement,setting,value
B1,peptide microarray binding signal,"[1]; peptide modifications: H2AS1ph, binder concentration: 50 nM",0.00235 ± 3.8e-05
same,peptide microarray binding signal,"[1]; peptide modifications: H2AS1ph, binder concentration: 500 nM",0.00462 ± 0.00011
same,peptide microarray binding signal,"[2]; peptide modifications: H2AS1ph, binder concentration: 10 nM",0.002148 ± 1.2e-05
same,peptide microarray binding signal,"[2]; peptide modifications: H2AS1ph, binder concentration: 100 nM",0.00312 ± 0.00029
same,peptide microarray binding signal,[3]; [5],0.000208 ± 2.2e-06
same,peptide microarray binding signal,[3]; [6],0.000342 ± 3.8e-06
same,peptide microarray binding signal,[4]; [5],0.000166 ± 3.6e-06
same,peptide microarray binding signal,[4]; [6],0.000231 ± 2.6e-06
B2,peptide microarray binding signal,"[1]; peptide modifications: H2AS1ph H2AR3cit, binder concentration: 50 nM",0.00392 ± 8.1e-05
same,peptide microarray binding signal,"[1]; peptide modifications: H2AS1ph H2AR3cit, binder concentration: 500 nM",0.00486 ± 5.6e-05
same,peptide microarray binding signal,"[2]; peptide modifications: H2AS1ph H2AR3cit, binder concentration: 10 nM",0.00167 ± 3e-05
same,peptide microarray binding signal,"[2]; peptide modifications: H2AS1ph H2AR3cit, binder concentration: 100 nM",0.00283 ± 0.0002
same,peptide microarray binding signal,[3]; [7],0.000472 ± 2.6e-05
same,peptide microarray binding signal,[3]; [8],0.000514 ± 1.1e-05
same,peptide microarray binding signal,[4]; [7],0.000272 ± 4.9e-06
same,peptide microarray binding signal,[4]; [8],0.000692 ± 7.3e-06
B3,peptide microarray binding signal,"[1]; peptide modifications: H2AS1ph H2AR3me2a, binder concentration: 50 nM",0.00235 ± 9e-05
same,peptide microarray binding signal,"[1]; peptide modifications: H2AS1ph H2AR3me2a, binder concentration: 500 nM",0.00381 ± 0.00015
same,peptide microarray binding signal,"[2]; peptide modifications: H2AS1ph H2AR3me2a, binder concentration: 10 nM",0.003223 ± 1.8e-05
same,peptide microarray binding signal,"[2]; peptide modifications: H2AS1ph H2AR3me2a, binder concentration: 100 nM",0.00206 ± 4.1e-05
same,peptide microarray binding signal,[3]; [9],0.000472 ± 1.2e-05
same,peptide microarray binding signal,[3]; [10],0.000685 ± 7.2e-06
same,peptide microarray binding signal,[4]; [9],0.000332 ± 3.4e-06
same,peptide microarray binding signal,[4]; [10],0.000577 ± 6.2e-06
B4,peptide microarray binding signal,"[1]; peptide modifications: H2AK9ac, binder concentration: 50 nM",0.00348 ± 0.0001
same,peptide microarray binding signal,"[1]; peptide modifications: H2AK9ac, binder concentration: 500 nM",0.00619 ± 0.00024
same,peptide microarray binding signal,"[2]; peptide modifications: H2AK9ac, binder concentration: 10 nM",0.00251 ± 0.00014
same,peptide microarray binding signal,"[2]; peptide modifications: H2AK9ac, binder concentration: 100 nM",0.00638 ± 0.00045
same,peptide microarray binding signal,[3]; [11],0.000547 ± 2.3e-05
same,peptide microarray binding signal,[3]; [12],0.000399
same,peptide microarray binding signal,[4]; [11],0.000227
same,peptide microarray binding signal,[4]; [12],0.00075 ± 1.6e-05
B5,peptide microarray binding signal,"[1]; peptide modifications: H2AK5ac H2AK9ac, binder concentration: 50 nM",0.00382 ± 4.6e-05
same,peptide microarray binding signal,"[1]; peptide modifications: H2AK5ac H2AK9ac, binder concentration: 500 nM",0.00743 ± 0.00068
same,peptide microarray binding signal,"[2]; peptide modifications: H2AK5ac H2AK9ac, binder concentration: 10 nM",0.00281 ± 0.00011
same,peptide microarray binding signal,"[2]; peptide modifications: H2AK5ac H2AK9ac, binder concentration: 100 nM",0.00815 ± 0.00019
same,peptide microarray binding signal,[3]; [13],0.00109 ± 0.00019
same,peptide microarray binding signal,[3]; [14],0.000571
same,peptide microarray binding signal,[4]; [13],0.000227 ± 4.1e-06
same,peptide microarray binding signal,[4]; [14],0.000519 ± 5.6e-06
B6,peptide microarray binding signal,"[1]; peptide modifications: H2AR3cit, binder concentration: 50 nM",0.00257 ± 6.9e-05
same,peptide microarray binding signal,"[1]; peptide modifications: H2AR3cit, binder concentration: 500 nM",0.00614 ± 6.4e-05
same,peptide microarray binding signal,"[2]; peptide modifications: H2AR3cit, binder concentration: 10 nM",0.00137 ± 3.3e-05
same,peptide microarray binding signal,"[2]; peptide modifications: H2AR3cit, binder concentration: 100 nM",0.00262 ± 0.0002
same,peptide microarray binding signal,[3]; [15],0.000245 ± 2.6e-06
same,peptide microarray binding signal,[3]; [16],0.000514 ± 5.5e-06
same,peptide microarray binding signal,[4]; [15],0.000181
same,peptide microarray binding signal,[4]; [16],0.000404 ± 4.4e-06
B7,peptide microarray binding signal,"[1]; peptide modifications: H2AS1ph H2AK5ac, binder concentration: 50 nM",0.00298 ± 3.8e-05
same,peptide microarray binding signal,"[1]; peptide modifications: H2AS1ph H2AK5ac, binder concentration: 500 nM",0.00752 ± 0.00011
same,peptide microarray binding signal,"[2]; peptide modifications: H2AS1ph H2AK5ac, binder concentration: 10 nM",0.00292 ± 9.7e-05
same,peptide microarray binding signal,"[2]; peptide modifications: H2AS1ph H2AK5ac, binder concentration: 100 nM",0.00276 ± 0.00011
same,peptide microarray binding signal,[3]; [17],0.000264 ± 5.6e-06
same,peptide microarray binding signal,[3]; [18],0.000685 ± 7.2e-06
same,peptide microarray binding signal,[4]; [17],0.000257 ± 2.7e-06
same,peptide microarray binding signal,[4]; [18],0.000577 ± 6.2e-06
B8,peptide microarray binding signal,[1]; binder concentration: 50 nM,0.00364 ± 0.00013
same,peptide microarray binding signal,[1]; binder concentration: 500 nM,0.00819 ± 0.00076
same,peptide microarray binding signal,[2]; binder concentration: 10 nM,0.00298 ± 3.3e-05
same,peptide microarray binding signal,[2]; binder concentration: 100 nM,0.00446 ± 7.4e-05
same,peptide microarray binding signal,[3]; [19],0.00034 ± 6.1e-06
same,peptide microarray binding signal,[3]; [20],0.000571 ± 1.1e-05
same,peptide microarray binding signal,[4]; [19],0.000242 ± 6.7e-06
same,peptide microarray binding signal,[4]; [20],0.000404 ± 4.4e-06
B9,peptide microarray binding signal,"[1]; peptide modifications: H2AS1ph H2AK9ac, binder concentration: 500 nM",0.005476 ± 3.5e-05
same,peptide microarray binding signal,"[2]; peptide modifications: H2AS1ph H2AK9ac, binder concentration: 100 nM",0.00354 ± 0.00045
same,peptide microarray binding signal,[3]; [21],0.000208 ± 2.2e-06
same,peptide microarray binding signal,[4]; [21],0.000121 ± 1.3e-06
B10,peptide microarray binding signal,"[1]; peptide modifications: H2AR3me2a, binder concentration: 50 nM",0.005172 ± 5e-05
same,peptide microarray binding signal,"[1]; peptide modifications: H2AR3me2a, binder concentration: 500 nM",0.0126 ± 0.00024
same,peptide microarray binding signal,"[2]; peptide modifications: H2AR3me2a, binder concentration: 10 nM",0.00382 ± 0.0003
same,peptide microarray binding signal,"[2]; peptide modifications: H2AR3me2a, binder concentration: 100 nM",0.0113 ± 0.00033
same,peptide microarray binding signal,[3]; [22],0.00119 ± 9.3e-05
same,peptide microarray binding signal,[3]; [23],0.00143 ± 2.4e-05
same,peptide microarray binding signal,[4]; [22],0.000483 ± 1.2e-05
same,peptide microarray binding signal,[4]; [23],0.00075 ± 7.9e-06
